Compound activity (PubChem)
Pf Dd2 growth: inhibitors of Plasmodium falciparum Dd2 growth. P. falciparum Dd2 growth, SYBR Green, 72 h. Potency, µM (titrated, usually from 28.9 µM), most hits filed as inhibitors. actives 4.3% (n = 120,000). AID 1347417; active means well fitted inhibition curve with a large enough effect; further: nearly all actives have a fitted effect of over 65% in size
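Infected erythrocytes (Dd2, 0.3% parasitemia, 2.5% hematocrit final) are added to compound in RPMI-1640/Albumax II medium, grown 72 h at 37C in low oxygen, then lysed with saponin/Triton-X containing SYBR Green and read by fluorescence.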
Of the large screens only hits and unclear results are named; the others gave an inactive call. The sample as a whole holds a higher share of hits than the screen did.

COc1ncccc1-c1nc(N2CCOCC2)cc2c1CN(CC(F)(F)F)C2=O	none
O=C(Nc1ccc(F)c(F)c1)N1CCc2c(c3ccccc3n2CC2CC2)C1	none
c1cncc(-c2cc(-c3cccc(N4CCOCC4)c3)cn3cncc23)c1	none
Cc1noc(C)c1S(=O)(=O)N1CCC(CO)(CCCc2ccccc2)CC1	none
COc1cc2c(cc1Oc1ccccc1)NC(=O)C21CCN(CCC(C)C)CC1	Pf Dd2 growth 6.31µM
CCC(CC)c1cc([C@H]2CN3CC[C@H]2C[C@@H]3CNC(=O)c2cc(OC)c(OC)c(OC)c2)nc(-c2ccncc2)n1	none
CCOC(=O)c1[nH]ncc1CN(Cc1ccsc1)CC1CCCO1 (stereo not drawn)	none
CCN(CC)CC(=O)N1CCC(C(=O)Nc2ccc(-c3nc4ccccc4o3)cc2)CC1	Pf Dd2 growth 10µM
CN1CCC(C(=O)N2Cc3ccccc3CC3(CCN(Cc4cccnc4)C3)C2)CC1 (stereo not drawn)	none
COC(=O)c1c(C)oc2ccc(N(C(=O)c3ccncc3)S(=O)(=O)c3cc(C)ccc3C)cc12	none
COCCn1cnnc1C(C)NC(=O)CCc1nc2ccccc2[nH]c1=O (stereo not drawn)	none
Cc1oc(C(O)c2ccccc2)nc1C(=O)Nc1ccc2c(c1)NC(=O)CO2 (stereo not drawn)	Pf Dd2 growth 10µM
CCOc1ccc(NC(=O)Cn2c(=O)c(CNc3ccccc3)cc3cc4c(cc32)OCCO4)cc1	none
Cc1ccc(C(C)C)c(OCC(=O)Nc2cc(-c3nc4ccccc4[nH]3)ccc2C)c1	Pf Dd2 growth 6.3µM
CC1CCc2c(sc(NC(=O)C3c4ccccc4Oc4ccccc43)c2C(=O)OC(C)C)C1 (stereo not drawn)	none
N#Cc1cccc(NC(=S)N[C@H]2CO[C@H]3[C@@H]2OC[C@@H]3n2nnnc2Oc2ccccc2)c1	none
Cc1cccc(C(=O)Nc2cccc(-c3ccc(N4CCN(C)CC4)nn3)c2)c1	Pf Dd2 growth 12.6µM
COc1cc2nc(NCCc3cccc(C)c3)n3nc(-c4ccccc4)nc3c2cc1OC	Pf Dd2 growth 0.501µM
CCCCC(=O)Nc1nnc(S(=O)(=O)N(C)Cc2ccc(Cl)cc2)s1	none
Cn1nc2n(c1=O)CCC(NC(=O)c1cc(F)ccc1Cl)CC2 (stereo not drawn)	none
N#Cc1cccc(NC(=S)N[C@H]2CO[C@H]3[C@@H]2OC[C@@H]3n2nnnc2Oc2cccc(N3CCOCC3)c2)c1	Pf Dd2 growth 8.9µM
Cc1ccc(O)c(-c2n[nH]c3c2C(c2ccccc2F)N(Cc2ccco2)C3=O)c1 (stereo not drawn)	Pf Dd2 growth 4.47µM
O=c1[nH]nc2n1CCN(S(=O)(=O)c1ccc(F)cc1F)C2	none
CN(C)S(=O)(=O)N1CCOCCNC(=O)[C@@H]2CCC[C@@H]21	none
COc1cccc(CN2C(=O)CCCCC2C(=O)N(C)CCc2c(C)nn(C)c2C)c1 (stereo not drawn)	none
N#Cc1cccc(CN2C[C@H](O)C[C@H]2c2nc(Cc3ccccc3)no2)c1	none
COc1ccc(-c2noc([C@@H](C)NC(=O)c3nc4ccccc4s3)c2C(=O)O)cc1	none
COc1ccc(CC(=O)N2Cc3ccccc3CC23CCCN(C(=O)CN)C3)cc1 (stereo not drawn)	none
CCN(Cc1ccccc1)Cc1c(O)ccc2c(=O)c(-c3ccccc3Cl)c(C(F)(F)F)oc12	Pf Dd2 growth 8.9µM
CCN1CCN(c2ncc3c(n2)CCN(Cc2ccc(C)s2)C3)CC1	none
CCOC(=O)c1ccc(CN(Cc2ccc(F)cc2)S(=O)(=O)c2ccc(F)c(C(=O)Nc3ccc(Cl)cc3F)c2)cc1	none
Cc1cc(F)ccc1NC(=O)CN1C(=O)NC2(CCCCC2)C1=O	none
CCN1C(=O)CCC2(C(=O)Nc3ccc(OC)cc3OC)CCCC=C12 (stereo not drawn)	none
O=C(c1ccncc1)N1CCC2(CC1)NCCc1c2[nH]c2ccccc12	none
COc1ccc(NC(=O)c2nc(C(O)c3ccccc3)oc2C)cn1 (stereo not drawn)	none
Cc1ccc(C2(O)CCN(C(=O)C(=O)c3cccnc3)CC2)nc1	none
Cc1ccc(CCNC(=O)c2cc3c(N4CCCC4)nc(C)cn3n2)cc1	none
CC1(c2ccccc2)N(Cc2ccccc2)C(=O)OC12CCN(Cc1cccnc1N)CC2 (stereo not drawn)	none
N#Cc1cccc(CN2CCc3ncc(C(=O)NCCOc4ccccc4)n3CC2)c1	none
COc1ccc(Cn2c3c(c(=O)n2Cc2ccccc2)CCN(Cc2cccc(O)c2)C3)cc1	none
CN(Cc1cccc(-n2cccn2)c1)C(=O)C1COc2ccccc2C1 (stereo not drawn)	none
CCC1(N2CCN(C(=O)COc3cccc(Cl)c3)CC2)CCN(S(C)(=O)=O)C1 (stereo not drawn)	none
O=C(Nc1ccc2oc(-c3ccccc3)nc2c1)c1ccc2ccccc2c1	none
CC(=O)N1CCC(NC2(Cc3cc(-c4cccc(O)c4)on3)COC2)CC1	none
CN1CCN(c2ccc3ncc(Nc4ccccc4F)n3n2)CC1	none
CN(C)c1ccc(CNc2nc(-c3ccco3)nn2S(=O)(=O)c2ccc3ccccc3c2)cc1	none
COc1ccc2sc(N(Cc3cccnc3)C(=O)c3ccc4c(c3)OCCO4)nc2c1	Pf Dd2 growth 7.1µM
Fc1ccc2cnc(N3CCC(N[C@H]4C[C@@H]5OCC[C@H]45)CC3)nc2c1	Pf Dd2 growth 8.9µM
Cc1ccccc1C(=O)NCc1nnc2cc(-c3nc(C4CC4)no3)ccn12	none
CC(NC(=O)c1cc2c(s1)CCN(C(=O)c1ccccc1)C2)c1ccc(F)cc1 (stereo not drawn)	none
CCS(=O)(=O)NCC(=O)N1CCCCCNC(=O)CC1c1ccccc1 (stereo not drawn)	none
c1cc2c(cc1N1CCC(N[C@H]3C[C@@H]4OCC[C@H]34)CC1)CCC2	none
C[S+](=O)([O-])N1CC2(CCCCN2Cc2ccc(Cl)cc2)Cc2ccccc21 (stereo not drawn)	none
CN(Cc1ccc(F)cc1)c1ccc2ncc(Nc3ccnc(N4CCOCC4)c3)n2n1	Pf Dd2 growth 3.98µM
CCc1nc(-c2ccc(OC3CCN(C(=O)C4CC4)C3)cc2)no1 (stereo not drawn)	none
CC1(c2ccccc2)N(Cc2cccnc2)C(=O)OC12CCN(C(=O)Cc1ccccc1)CC2 (stereo not drawn)	none
O=C(Nc1cccc(C(=O)N2CCCCC2)c1)c1nsc2ccccc12	none
CCOC(=O)C1(Cc2ccccc2F)CCCN(C(=O)c2ccc(-n3ccnc3)cc2)C1 (stereo not drawn)	none
COc1cc(C2c3c(-c4cc(C)ccc4O)n[nH]c3C(=O)N2Cc2ccco2)cc(OC)c1OC (stereo not drawn)	none
COc1ccccc1NC(=O)C1CCCN(c2nnc(C)c3c(C)n(-c4ccccc4)nc23)C1 (stereo not drawn)	none
CCOC(=O)c1[nH]c(C)c(CCC(=O)NC(C)c2ccccc2)c1C (stereo not drawn)	none
Cc1cc(C(=O)N2CCC(c3noc(-c4ccncc4)n3)C2)nn1C (stereo not drawn)	none
OCC1(CCCc2ccccc2)CCN(Cc2ccc(-n3cccn3)cc2)CC1	Pf Dd2 growth 4.5µM
Cc1cc(C)nc(CNC(=O)c2cccc(CCC(C)(C)O)c2)n1	none
Cc1ccc(NC(=O)Nc2csc3c2CCCC3)c(C)c1	none
CCc1ccc(OCC(=O)Nc2cc3oc4ccccc4c3cc2OC)c(Br)c1	none
CCC1CN(C(=O)N2CCC(C(=O)NCc3ccco3)CC2)c2ccccc2O1 (stereo not drawn)	none
CC(=O)Nc1ccc(-c2ccc(=O)n3c2[C@@H]2C[C@@H](CN(S(=O)(=O)c4cccs4)C2)C3)cc1	none
O=C(NCCOc1ccccc1)c1cnc2n1CCN(Cc1ccccc1O)CC2	none
O=C(c1ccc2ncccc2c1)N1CCC2(CC1)Nc1ccccc1NC2=O	none
COc1cccc(-c2cc3c(=O)n(CCNC(=O)c4cc(Cl)ccc4F)ccn3n2)c1	none
c1cc(-c2cc(-c3cn[nH]c3)cn3cncc23)ccn1	none
C[S+](=O)([O-])c1ccc(-c2nc(C(=O)N3CCN(c4ncccn4)CC3)n3ccccc23)cc1	Pf Dd2 growth 7.08µM
NC(=O)CNC(=O)[C@@]1(O)C[C@@H](O)[C@H](O)[C@@H](NC(=O)NC2CCCCC2)C1	none
O=C(C1CCOCC1)N1CCC(Oc2cccc(F)c2)C1 (stereo not drawn)	none
